Screening data deposited in PubChem BioAssay by National Center for Advancing Translational Sciences (NCATS).
In the library only some 8% were active in any assay of this set; here they are far more common.
HCV inh – inhibitors of hepatitis C virus infection. Potency, µM (doses to about 41.8 µM), without a hit: at the top dose activity change, negative = inhibition, hits mostly inhibitors. AID 651820. actives 3.4% (n = 340,000). Huh7.5.1 HCVcc-Cre infection, luciferase reporter, 44 h; active means well fitted inhibition curve with a large enough effect; inconclusive means small, poorly fitted or top-dose-only effect, or another doubt; inactive means no such curve, though single readings can be large or run the other way; further: potency means the concentration at half of the fitted maximal effect; on the % scale 0 is the no-effect control and ±100 the full control effect
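Antiviral activity was scored by luciferase reporter output from cells infected with HCVcc-Cre (~0.5 moi) in presence of compound, 44 h infection period, cells seeded 1,000/well 4 h prior.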
SARS PLpro yeast – blocks SARS-CoV papain-like protease in a yeast assay | S. cerevisiae expressing SARS-CoV PLpro, growth rescue | AID 485353 | Potency, µM (titrated, usually from 32.9 µM), for the others: top-dose activity, positive = growth rescue, usual class: activators | actives 0.19% (n = 330,000); calls by dose curve; further: potency means the concentration at half of the fitted maximal effect; 0% is about no effect; nearly all actives have a fitted effect of over 55% in size
MARV entry inh – Marburg virus entry inhibition; Marburg virus pseudotyped entry inhibition, cell reporter; AID 540276; actives 1.8% (n = 300,000); Potency, µM (series often up to 37.8 µM), for inactives: top-dose activity change, negative = inhibition, actives largely listed as inhibitors; calls by dose curve; tested in HEK293 cells; further: potency means the concentration at half of the fitted maximal effect; on the % scale 0 is the no-effect control and ±100 the full control effect
HCMV inh – inhibitors of human cytomegalovirus. activity change, negative = inhibition, % at 57.5 µM. HFF cells, HCMV-luciferase reporter, 72 h; active compounds read low. actives 4.5% (n = 410,000); in the data active means activity change below about -60%; inconclusive means no clear call, values can overlap the other calls; inactive means above about -39%; further: on the % scale 0 is the no-effect control and ±100 the full control effect
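Two-dose cell screen: HFF monolayers treated with compounds and infected with luciferase-expressing HCMV at 1 PFU/cell, 72 h at 37C, then lysed for luciferase measurement.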
Lassa entry inh – Lassa virus entry inhibition; Lassa virus pseudotype entry inhibition, cell reporter; Potency, µM (top dose mostly 37.9 µM), for the others: at the highest dose activity change, negative = inhibition, usual class: inhibitors; actives 1.2% (n = 300,000); calls by dose curve; tested in HEK293 cells; further: potency means the concentration at half of the fitted maximal effect; on the % scale 0 is the no-effect control and ±100 the full control effect; nearly all actives have a fitted effect of over 50% in size
FMDV inh – foot and mouth disease virus antiviral activity; Potency, µM (top dose mostly 57.9 µM), inactives show at the highest dose activity change, negative = inhibition, hits mostly inhibitors; actives 1.2% (n = 410,000); FMDV antiviral cell-based qHTS; calls by dose curve; tested in HEK293T cells; further: read-out not given here; potency means the concentration at half of the fitted maximal effect; on the % scale 0 is the no-effect control and ±100 the full control effect; nearly all actives have a fitted effect of over 45% in size
Numbers without * were called inactive; ? = inconclusive; . = no result given; [ ] = another dose, or the depositor's remark.

SMILES | HCV inh | SARS PLpro yeast | MARV entry inh | HCMV inh | Lassa entry inh | FMDV inh
Cc1ccc(-c2nnc(Oc3cccc(C)c3)c3ccccc23)cc1 | -8% | -14% | ? | -36 | -5% | -13%
Cc1[nH]nc2c1C(c1cc(Br)cs1)C(C#N)=C(N)O2 (stereo not given) | ? | -21% | ? | -98* | -2% | ?
CC(=O)Nc1ccc(NC(=O)COC(=O)c2ccc(S(=O)(=O)N(C)c3ccccc3)cc2)cc1 | 13% | . | . | -100* | . | -8%
COc1ccc(-c2cc(C(=O)NCCc3ccccc3)c3c(-c4ccccc4)[nH]nc3n2)cc1 | . | . | . | -82* | ? | 29%
CN1C(=O)N(C)c2ccc(C=O)c3cccc1c23 | -11% | -1% | ? | -21 | ? | -9%
COc1ccc(S(=O)(=O)N2CCOC2CNC(=O)C(=O)NCCc2ccc(OC)c(OC)c2)cc1C (stereo not given) | 11µM* | 10% | ? | -39 | ? | ?
Cc1ccc(S(=O)(=O)N2CCN(Cc3cc(Br)ccc3O)CC2)cc1 | . | . | . | -4 | -29%[46.1 µM] | -29%
CCc1nc(N2CCN(S(=O)(=O)c3ccc(Br)cc3)CC2)c2c(C)c(C)sc2n1 | 13µM* | . | 6% | -4 | -40% | .
Cc1cnc(C(=O)Nc2cccc3cccnc23)cn1 | ? | 16% | ? | -89* | 1.6µM* | 12%
COC(=O)C1CCN(Cc2ccc3c(c2)CN(C(=O)C(C)N2CCOCC2)CCO3)CC1 (stereo not given) | . | . | . | . | . | -6%
Cc1nn(C(=O)c2cccc(F)c2)c(C)c1S(=O)(=O)N1CCOCC1 | . | . | . | -81* | -1%[46.1 µM] | 0%
O=C(c1cc(COc2ccc(F)cc2Cl)on1)N1CCC(c2ccncc2)CC1 | 13µM* | -4% | ? | -67* | ? | -28%
O=C(NC(=S)Nc1ccccc1N1CCN(C(=O)c2ccccc2)CC1)c1cccs1 | -5% | 0% | . | -4 | . | -21%
Cc1ccc(C)c(Nc2ccc3nonc3c2[N+](=O)[O-])c1 | -4% | 0% | . | -87* | . | -24%
COc1cc(CN2CCC(C(=O)NC(c3ccc(F)cc3)c3ccc4ccccc4n3)CC2)cc(OC)c1 (stereo not given) | . | . | . | -40 | . | 35µM*
c1ccc2sc(N3CCN(Cc4ccc5c(c4)OCO5)CC3)nc2c1 | . | . | . | . | . | 17%
O=C(CSc1nc2ccccc2s1)N1CCCCC1 | -4% | -17% | 5% | 112 | 20% | .
O=C1CC(/C=C/c2ccccc2)=Nc2ccccc2N1 | -29% | -1% | . | -23 | . | 60%
O=C1NC(=NCc2ccccc2)S/C1=C\c1ccccc1 | 18% | 18% | 24% | -68* | -10% | 6%
C/C(=N\NC(=O)CNC(=O)C(c1ccccc1)c1ccccc1)c1ccc(C(C)(C)C)cc1 | 21% | -1% | -6% | -76* | -5% | -2%
CCN(CC)c1ccc(NS(=O)(=O)c2cc3[nH]c(=O)c(=O)[nH]c3cc2C)c(C)c1 | . | . | . | -3 | -1%[46.1 µM] | -21%
CSc1cccc(NC(=O)Cn2ncn3c(cc4ccccc43)c2=O)c1 | . | . | ? | 33 | . | 3%
COCCn1c(=NC(=O)c2ccc3c(c2)OCCO3)sc2cc(C(=O)OC)ccc21 | . | . | . | 67 | ? | 0%
Cc1cc(C)cc(-n2nc(C)cc2N)c1 | 10µM* | -7% | -10% | 33 | -10% | 21%
Oc1[nH]c(N=C2N=c3ccccc3=N2)c2ccccc12 | -26% | 1% | ? | -97* | ? | 10%
Cc1ccc(O)c(NC(=O)c2ccc(Br)c(S(=O)(=O)N3CCCCC3)c2)c1 | . | . | . | -73* | ? | 0%
